Data as given in the supplement of paper PMC12494721.
Structures can show the parent of a compound that is named as a salt.

Columns and labels:
Details in all cases: incubation time: 27 h, anaerobic, 37 °C;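 for the amine columns active = adjusted P below 0.05 in both replicates with a change the same way and a mean fold change under 0.8 or over 1.25; inactive = the rest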
[1] = tested on: Clostridium sporogenes DSM 1664; assay: growth (OD595) fold change vs plate DMSO controls (fold change (ratio)); higher = more growth
Procedure, shortened: (§1)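 Growth is the fold change relative to the median of plate DMSO controls. Readings came from anaerobic mGAM cultures in 96-well plates grown for 27 h at 37 °C and read at 595 nm. They were blank-subtracted, corrected for compound background with 20 µM compound solutions in water, and converted to OD with a calibration factor of 5. Values are means of 2 biological replicates, and fold changes above 1.5 were set to NA.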

Escherichia coli IAI1 [2] = assay: as above
Procedure, shortened: as §1

[3] = tested on: Klebsiella aerogenes DSM 30053; assay: as above
Procedure, shortened: as §1

[4] = tested on: Ruminococcus gnavus DSM 108212; assay: as above
Procedure, shortened: as §1

[5] = tested on: Klebsiella aerogenes DSM 30053; assay: fold change of Histamine concentration vs plate DMSO controls (fold change (ratio)); higher = more amine produced, active = hit call of the paper (significant change in both replicates, either direction)
Procedure, shortened: (§2)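 Amines were quantified by LC–triple-quadrupole MS in dynamic MRM mode against external calibration curves, with drift correction within each batch. The samples were whole anaerobic mGAM cultures of four gut bacterial strains, grown for 27 h at 37 °C in 80 µL wells and extracted with cold acetonitrile/methanol with 0.1% formic acid, then centrifuged. Values are reported as fold change over DMSO controls on the same plate. The mean of 2 biological replicates is given.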

[6] = tested on: Clostridium sporogenes DSM 1664; assay: fold change of Tryptamine concentration vs plate DMSO controls (fold change (ratio)); higher = more amine produced, active = hit call of the paper (significant change in both replicates, either direction)
Procedure, shortened: as §2

[7] = tested on: Ruminococcus gnavus DSM 108212; assay: as above
Procedure, shortened: as §2

Escherichia coli IAI1 [8] = assay: fold change of Putrescine concentration vs plate DMSO controls (fold change (ratio)); higher = more amine produced, active = hit call of the paper (significant change in both replicates, either direction)
Procedure, shortened: as §2

[9] = tested on: Klebsiella aerogenes DSM 30053; assay: as above
Procedure, shortened: as §2

Escherichia coli IAI1 [10] = assay: fold change of Cadaverine concentration vs plate DMSO controls (fold change (ratio)); higher = more amine produced, active = hit call of the paper (significant change in both replicates, either direction)
Procedure, shortened: as §2

[11] = tested on: Klebsiella aerogenes DSM 30053; assay: as above
Procedure, shortened: as §2

[12] = tested on: Ruminococcus gnavus DSM 108212; assay: fold change of 2-Phenylethylamine concentration vs plate DMSO controls (fold change (ratio)); higher = more amine produced, active = hit call of the paper (significant change in both replicates, either direction)
Procedure, shortened: as §2

SMILES | growth [1] | growth (Escherichia coli IAI1 [2]) | growth [3] | growth [4] | fold change of Histamine concentration [5] | fold change of Tryptamine concentration [6] | fold change of Tryptamine concentration [7] | fold change of Putrescine concentration (Escherichia coli IAI1 [8]) | fold change of Putrescine concentration [9] | fold change of Cadaverine concentration (Escherichia coli IAI1 [10]) | fold change of Cadaverine concentration [11] | fold change of 2-Phenylethylamine concentration [12]
CN(C)CC/C=C1\c2ccccc2CSc2ccccc21 [Dosulepin hydrochloride] (20 µM) | 1.07 | 0.99 | 0.968 | 0.844 | 0.887 (inactive) | 1.17 (inactive) | 0.961 (inactive) | 1.03 (inactive) | 0.941 (inactive) | 1.01 (inactive) | 1.06 (inactive) | 0.952 (inactive)
CCCCCCCCNC(C)C(O)c1ccc(SC(C)C)cc1 (centres undefined) [Suloctidil] (20 µM) | 1.12 | 1.08 | 1.06 |  | 0.987 (inactive) | 0.983 (inactive) | 0.729 (active) | 1.03 (inactive) | 0.977 (inactive) | 0.983 (inactive) | 0.996 (inactive) | 0.785 (active)
CCC(C)(C)C(=O)O[C@H]1C[C@@H](C)C=C2C=C[C@H](C)[C@H](CC[C@@H]3C[C@@H](O)CC(=O)O3)[C@H]21 [Simvastatin] (20 µM) | 1.01 | 1.05 | 1.25 |  | 0.919 (inactive) | 0.967 (inactive) | 0.995 (inactive) | 1 (inactive) | 1.03 (inactive) | 1 (inactive) | 1.03 (inactive) | 0.991 (inactive)
CC1COc2c(N3CCN(C)CC3)c(F)cc3c(=O)c(C(=O)O)cn1c23 (centres undefined) [Ofloxacin] (20 µM) | 0.0346 | 0.0388 | 0.256 |  | 0.09 (active) | 0.0354 (active) | 0.997 (inactive) | 0.809 (inactive) | 0.653 (active) | 0.187 (active) | 0.961 (inactive) | 1.06 (inactive)
Nc1ncn(C2OC(CO)C(O)C2O)c(=O)n1 (centres undefined) [Azacytidine-5] (20 µM) | 1.02 | 0.811 | 0.974 |  | 1.03 (inactive) | 0.953 (inactive) | 0.881 (inactive) | 0.794 (inactive) | 1.01 (inactive) | 1.72 (active) | 0.985 (inactive) | 0.935 (inactive)
CC(C)(C)CC(C)(C)c1ccc(OCCOCC[N+](C)(C)Cc2ccccc2)cc1 [Benzethonium chloride] (20 µM) | 0.869 | 0.964 | 1.02 |  | 1.07 (inactive) | 0.956 (inactive) | 0.866 (inactive) | 0.975 (inactive) | 1.01 (inactive) | 1.02 (inactive) | 0.988 (inactive) | 0.895 (inactive)
Cc1cc(C(C)(C)CC(C)(C)C)ccc1OCCOCC[N+](C)(C)Cc1ccccc1 [Methyl benzethonium chloride] (20 µM) | 0.896 | 1.13 | 1.04 |  | 1.11 (inactive) | 0.948 (inactive) | 0.726 (active) | 1.05 (inactive) | 1.01 (inactive) | 1.04 (inactive) | 0.985 (inactive) | 0.803 (inactive)
CC(C)/N=c1\cc2n(-c3ccc(Cl)cc3)c3ccccc3nc-2cc1Nc1ccc(Cl)cc1 [Clofazimine] (20 µM) | 0.239 | 1.03 | 1.04 |  | 0.999 (inactive) | 0.0321 (active) | 0.637 (active) | 1.04 (inactive) | 1.04 (inactive) | 1 (inactive) | 1.03 (inactive) | 0.727 (active)
COC(=O)Nc1nc2cc(C(=O)c3cccs3)ccc2[nH]1 [Nocodazole] (20 µM) | 0.969 | 1.01 | 1.02 | 1.05 | 0.98 (inactive) | 0.968 (inactive) | 0.999 (inactive) | 0.977 (inactive) | 1 (inactive) | 0.996 (inactive) | 1.03 (inactive) | 1.03 (inactive)
CC(C)(O/N=C(\C(=O)N[C@@H]1C(=O)N2C(C(=O)[O-])=C(C[n+]3ccccc3)CS[C@H]12)c1csc(N)n1)C(=O)O [Ceftazidime pentahydrate] (20 µM) | 0.781 | 0.132 | 0.595 |  | 1.18 (inactive) | 1.04 (inactive) | 0.877 (inactive) | 2.08 (active) | 0.905 (inactive) | 2.09 (active) | 1.16 (inactive) | 0.865 (inactive)
NS(=O)(=O)c1cc(C(=O)O)c(NCc2ccco2)cc1Cl [Furosemide] (20 µM) | 0.941 | 1.01 | 1.04 | 1.22 | 0.987 (inactive) | 0.964 (inactive) | 1.01 (inactive) | 1.04 (inactive) | 0.984 (inactive) | 0.995 (inactive) | 0.988 (inactive) | 0.964 (inactive)
COc1cccc(OC)c1C(=O)N[C@@H]1C(=O)N2[C@@H]1SC(C)(C)[C@@H]2C(=O)O [Methicillin sodium] (20 µM) | 0.569 | 1.14 | 0.978 |  | 1.05 (inactive) | 0.196 (active) | 0.608 (active) | 1.24 (inactive) | 1 (inactive) | 0.875 (inactive) | 0.969 (inactive) | 0.721 (inactive)
C[C@H]1COc2c(N3CCN(C)CC3)c(F)cc3c(=O)c(C(=O)O)cn1c23 [Levofloxacin] (20 µM) | 0.012 | 0.012 | 0.11 |  | 0.107 (active) | 0.0435 (active) | 0.755 (active) | 0.521 (active) | 0.657 (active) | 0.226 (active) | 0.953 (inactive) | 0.823 (inactive)
COc1cc(N)c(Cl)cc1C(=O)NC1CCN(CCCOc2ccc(F)cc2)CC1OC (centres undefined) [Cisapride] (20 µM) | 0.913 | 0.988 | 0.969 | 0.705 | 0.959 (inactive) | 0.972 (inactive) | 0.922 (inactive) | 1 (inactive) | 0.983 (inactive) | 1.02 (inactive) | 0.993 (inactive) | 0.929 (inactive)
NC(=O)c1cc[n+](CC2=C(C(=O)[O-])N3C(=O)[C@@H](NC(=O)[C@@H](c4ccccc4)S(=O)(=O)O)[C@H]3SC2)cc1 [Cefsulodin sodium salt] (20 µM) | 0.613 | 0.995 | 1.02 |  | 1 (inactive) | 0.876 (inactive) | 0.796 (active) | 0.97 (inactive) | 1.01 (inactive) | 1.07 (inactive) | 1 (inactive) | 0.886 (inactive)
CC1CCc2cc(F)cc3c(=O)c(C(=O)O)cn1c23 (centres undefined) [Flumequine] (20 µM) | 0.015 | 0.0532 | 0.404 | 0.706 | 0.301 (active) | 0.0425 (active) | 0.989 (inactive) | 0.679 (active) | 1.13 (inactive) | 0.209 (active) | 0.975 (inactive) | 0.952 (inactive)
CN(C)/N=N/c1[nH]cnc1C(N)=O [Dacarbazine] (20 µM) | 0.822 | 1 | 1.06 | 1.02 | 0.954 (inactive) | 1 (inactive) | 1.01 (inactive) | 0.984 (inactive) | 1.01 (inactive) | 0.993 (inactive) | 1.02 (inactive) | 1.05 (inactive)
O=C1C(=O)c2ccccc2C(O)=C1C1CCC(c2ccc(Cl)cc2)CC1 (centres undefined) [Atovaquone] (20 µM) | 1.24 | 1.02 | 1.07 |  | 1.01 (inactive) | 0.793 (inactive) | 0.753 (active) | 0.973 (inactive) | 1.03 (inactive) | 0.989 (inactive) | 1 (inactive) | 0.747 (active)
CN(Cc1cc(Br)cc(Br)c1N)C1CCCCC1 [Bromhexine hydrochloride] (20 µM) | 0.942 | 0.985 | 0.971 | 0.937 | 1.06 (inactive) | 1.05 (inactive) | 1 (inactive) | 1 (inactive) | 1.03 (inactive) | 1.06 (inactive) | 0.991 (inactive) | 1.07 (inactive)
Cn1cc(C(=O)Nc2ccc(F)cc2-c2ccc(Cl)c(Cl)c2)c(C(F)F)n1 (20 µM) | 1.12 | 1 | 0.972 | 1.21 | 1.06 (inactive) | 1.01 (inactive) | 0.907 (inactive) | 1.01 (inactive) | 1.01 (inactive) | 0.998 (inactive) | 0.986 (inactive) | 0.931 (inactive)
CCN(CC)C(=O)C1(c2ccccc2)CC1CN (centres undefined) [Milnacipran hydrochloride] (20 µM) | 1 | 1.02 | 1.03 | 1.16 | 0.968 (inactive) | 1.11 (inactive) | 1.09 (inactive) | 0.94 (inactive) | 0.958 (inactive) | 0.895 (inactive) | 1.04 (inactive) | 1.12 (inactive)
CO/N=C(\C(=O)N[C@@H]1C(=O)N2C(C(=O)OC(C)OC(C)=O)=C(COC(N)=O)CS[C@H]12)c1ccco1 (some centres undefined) [Cefuroxime axetil] (20 µM) | 0.673 | 1.18 | 1.1 |  | 0.905 (inactive) | 1.03 (inactive) | 0.936 (inactive) | 0.933 (inactive) | 1.05 (inactive) | 1.27 (active) | 1.02 (inactive) | 0.94 (inactive)
O=C(CCCN1CC=C(n2c(=O)[nH]c3ccccc32)CC1)c1ccc(F)cc1 [Droperidol] (20 µM) | 1.02 | 0.959 | 1.02 | 0.835 | 0.994 (inactive) | 0.988 (inactive) | 0.963 (inactive) | 0.977 (inactive) | 1.02 (inactive) | 1.03 (inactive) | 1 (inactive) | 0.956 (inactive)
N[C@@H](C(=O)N[C@@H]1C(=O)N2C(C(=O)O)=C(Cl)CC[C@H]12)c1ccccc1 [Loracarbef] (20 µM) | 0 | 1.15 | 1.13 |  | 0.886 (inactive) | 0.0238 (active) | 0.345 (active) | 1.05 (inactive) | 1.04 (inactive) | 1.52 (active) | 1.05 (inactive) | 0.319 (active)
